Pf growth 96h = P. falciparum growth inhibition at 96 hour, primary screen for plastid delayed-death inhibitors; AID 504834; Potency, µM (titrated, usually from 28.7 µM), for the others: at the highest dose activity change, negative = inhibition, actives largely listed as inhibitors; hit rate 6.9% among 320,000; P. falciparum luciferase reporter growth, 96 h; further: potency means the concentration at half of the fitted maximal effect; on the % scale 0 is the no-effect control and ±100 the full control effect
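Compounds incubated with erythrocytes infected by luciferase-expressing P. falciparum (2% hematocrit, 0.05% parasitemia final) for 96 hours, 37 C in 5% CO2. Growth inhibition scored as decreased luciferase luminescence.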
Giardia FBPA inh-1 = blocks Giardia fructose-bisphosphate aldolase activity; AID 2451; purified Giardia FBPA; Potency, µM (doses to about 59.6 µM), inactives show at the top dose activity, negative = inhibition, usual class: inhibitors; A8B2U2; hit rate 0.71% among 290,000; further: potency means the concentration at half of the fitted maximal effect; on the % scale 0 is the no-effect control and ±100 the full control effect; nearly all actives have a fitted effect of over 55% in size
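Giardia FBPA (40 nM reagent) was preincubated 10 min at RT with compound (up to 57.5 uM final), then substrate plus GAPDH/TPI/NAD/arsenate coupling system with diaphorase/resazurin was added; resorufin fluorescence (525/598 nm) was read after 20 min.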
CHX counter = counter-screen hit for Shiga toxin inhibitors, cycloheximide. cell reporter, cycloheximide protein synthesis inhibition counterscreen. hit rate 12% among 300,000. max response, %. AID 2314; in the data active means max response mostly above about 13%, no sharp cut-off; inactive means mostly below about 14%; further: read at 38.3 µM for the half of the compounds with a filed dose; 0% is about no effect
Pf growth 48h = P. falciparum growth inhibition at 48 hours (one generation); P. falciparum luciferase growth in erythrocytes, 48 h; Potency, µM (series often up to 28.7 µM), for the others: top-dose activity change, negative = inhibition, hits mostly inhibitors; hit rate 5.9% among 310,000; AID 504832; further: potency means the concentration at half of the fitted maximal effect; on the % scale 0 is the no-effect control and ±100 the full control effect
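Growth was read as firefly luciferase luminescence after a 48 h, 37 C, 5% CO2 exposure of compounds to reporter-bearing P. falciparum cultures (0.1% parasitemia, 2% hematocrit final) in Albumax-supplemented RPMI 1640.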
Shiga toxin inh = inhibitors of Shiga toxin in Vero cells; Vero cells, Shiga toxin protein synthesis inhibition reporter; inhibition, % at 38.7 µM; hit rate 9.2% among 290,000; AID 2315; in the data active means inhibition mostly above about 28%, no sharp cut-off; inactive means mostly below about 43%; further: 0% is about no effect
NS1 function inh = influenza NS1 inhibition; hit rate 0.4% among 270,000; Potency, µM (doses to about 46.1 µM), without a hit: at the top dose activity, positive = more growth; calls by dose curve; further: potency means the concentration at half of the fitted maximal effect; actives are rising curves; nearly all actives have a fitted effect of over 50% in size
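OD600 was taken as the measure of yeast growth restored by compound in an NS1-expressing S. cerevisiae strain. Cells had been washed out of glucose medium and diluted 1:100 into galactose -URA medium, pH 6.0.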
Giardia growth = inhibitors of Giardia lamblia growth; shares compounds with Giardia FBPA inh-1; Giardia lamblia trophozoite growth inhibition; Potency, µM (top dose mostly 57.5 µM), without a hit: at the highest dose activity change, negative = inhibition, most hits filed as inhibitors; hit rate 5% among 1,500;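 further: potency means the concentration at half of the fitted maximal effect; trophozoites exposed to compound for 48 h at 37 °C; on the % scale 0 is the no-effect control and ±100 the full control effect; nearly all actives have a fitted effect of over 70% in size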
Mammalian tox = mammalian cytotoxicity of Giardia aldolase inhibitor hits | shares compounds with Giardia FBPA inh-1 | mammalian cell viability counter-screen, qHTS | hit rate 4% among 1,500 | Potency, µM (doses to about 57.5 µM), for the others: at the top dose viability change, negative = toxicity, actives largely listed as inhibitors;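 further: Chinese hamster ovary cells used as mammalian cytotoxicity surrogate; viability measured as cellular ATP by luminescence; potency means the concentration at half of the fitted maximal effect; compound exposure lasted 48 h before reading; on the % scale 0 is the no-effect control and ±100 the full control effect; nearly all actives have a fitted effect of over 60% in size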
Giardia FBPA inh-2 = confirmation of Giardia fructose-bisphosphate aldolase inhibitors; Potency, µM (titrated, usually from 57.5 µM), inactives show top-dose activity change, negative = inhibition, actives largely listed as inhibitors; shares compounds with Giardia FBPA inh-1; purified Giardia aldolase enzyme activity, qHTS; hit rate 5% among 1,500; further: potency means the concentration at half of the fitted maximal effect; on the % scale 0 is the no-effect control and ±100 the full control effect; nearly all actives have a fitted effect of over 45% in size
Rabbit aldolase = rabbit FBP aldolase inhibition by Giardia aldolase hits; shares compounds with Giardia FBPA inh-1; Rabbit muscle FBPA enzyme inhibition, selectivity counter-screen; Potency, µM (top dose mostly 57.5 µM), for inactives: at the top dose activity, negative = inhibition, hits mostly inhibitors; hit rate 4% among 1,500; further: potency means the concentration at half of the fitted maximal effect; on the % scale 0 is the no-effect control and ±100 the full control effect; nearly all actives have a fitted effect of over 60% in size
Target sequence (P00883 whole entry, looked up): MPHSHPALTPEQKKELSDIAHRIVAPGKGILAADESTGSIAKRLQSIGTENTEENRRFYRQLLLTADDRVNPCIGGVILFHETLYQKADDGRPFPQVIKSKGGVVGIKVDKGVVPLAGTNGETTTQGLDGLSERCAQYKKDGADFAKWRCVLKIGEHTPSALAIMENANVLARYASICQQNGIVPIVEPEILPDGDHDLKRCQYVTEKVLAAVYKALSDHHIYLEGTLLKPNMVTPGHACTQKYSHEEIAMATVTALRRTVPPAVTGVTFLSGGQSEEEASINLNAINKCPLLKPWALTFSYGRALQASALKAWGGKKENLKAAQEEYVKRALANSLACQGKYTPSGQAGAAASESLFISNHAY
GAPDH coupling = GAPDH inhibition flagged for Giardia aldolase hits. hit rate 6% among 1,500. shares compounds with Giardia FBPA inh-1. Potency, µM (doses to about 57.5 µM), for the others: top-dose activity change, negative = inhibition, usual class: inhibitors. GAPDH coupling enzyme counterscreen, biochemical, qHTS; further: potency means the concentration at half of the fitted maximal effect; on the % scale 0 is the no-effect control and ±100 the full control effect; nearly all actives have a fitted effect of over 55% in size
Starred values were filed as active, the others as inactive; ? = inconclusive; . = no result shown; [ ] = remark or other dose. The list is not random: actives were taken first. Their share in the collection is about 21%. Unless noted, the call rests on the fitted dose curve; in most records, active means well fitted curve in the direction sought with a large enough effect; inconclusive means small, poorly fitted or top-dose-only effect, or another doubt; inactive means no such curve, though single readings can be large; an effect the other way counts as inactive or inconclusive.

SMILES	Pf growth 96h	Giardia FBPA inh-1	CHX counter	Pf growth 48h	Shiga toxin inh	NS1 function inh	Giardia growth	Mammalian tox	Giardia FBPA inh-2	Rabbit aldolase	GAPDH coupling
c1ccc(-c2ccccc2OCCOCCN2CCNCC2)cc1	-7.6%[5.75 µM]	19.9µM*	0.8	?	-4.3	1.1%	?	6.1%	-3.2%	2.8%	-16.1%
Oc1cc(O)c2c(c1)O[C@@H](c1ccc(O)c(O)c1)[C@H](O[C@@]1(c3cc(O)c(O)c(O)c3)Oc3cc(O)cc(O)c3[C@H](O)[C@@H]1O)C2	.	.	.	.	.	5.0%	.	.	.	.	.
CC(C)(C)CC(C)(C)NCC(=O)Nc1c2c(nc3ccccc13)CCC2	?	4.46µM*	-1.5	?	-16.7	2.0%	72.8%	3.0%	7.0%	12.3%	10.3%
O=C(Nc1nnc(-c2ccccc2SCc2ccccc2F)s1)Nc1ccccc1F	24.8%	8.8%	-2.9	.	-9.9	1.6%	.	.	.	.	.
CC1OC(n2cc(F)c(=O)[nH]c2=O)C(O)C1O (stereo unspecified)	.	1.7%	.	.	.	.	.	.	.	.	.
CCc1nnc(N/N=C/c2ccc(O)c(OC)c2)n1N	-1.1%	20µM*	-2.1	-35.4%	.	-18.2%	2.5%[10.4 µM]	0.6%	?	?	-20.0%
O=C(/C=C/c1cccs1)NNC(=O)c1ccccc1	127.7%	.	.	99.4%	.	.	.	.	.	.	.
O=[N+]([O-])c1cc(F)c2cccnc2c1O	?	19.9µM*	2.4	0.0%	18.7	-86.1%	?	-19.3%	?	?	31.6µM*
CCOc1cc(/C=N/Nc2nnc(C)n2N)ccc1OC(C)=O	?	15.8µM*	16.9	-2.9%	0.8	-37.7%	2.5%[38.3 µM]	-17.1%	5.8µM*	5.8µM*	6.51µM*
CC1(C)CCC(=O)N[C@H]1CC(=O)C[C@H]1NC(=O)CCC1(C)C	.	.	.	.	.	0.0%	.	.	.	.	.
O=c1c2c3c(sc2ncn1Cc1ccc(F)cc1)CCC3	?	-8.0%	5.8	.	2.1	-5.5%	.	.	.	.	.
Cc1cccc(COCC(Cc2ccccc2)N2CCN(C(=O)c3ccc(C(F)(F)F)cc3)CCC2=O)c1 (stereo unspecified)	?	-1.4%	-1.1	?	12.3	20.5%	.	.	.	.	.
COc1cccc(Cn2c(=O)c(C)nc3cnc(OC)nc32)c1	.	0.9%	.	.	.	.	.	.	.	.	.
CSCC[C@H](NC(=O)c1ccc(NC[C@@H](N)CS)cc1-c1ccccc1)C(=O)O	.	0.0%	-5.3	.	-9.2	.	.	.	.	.	.
COc1ccc(OC)c(N=c2ssnc2Cl)c1	1.65µM*	17.7µM*	-2.3	22.4%	-4.3	-107.1%	?	8.9%	-10.0%	4.7%	-3.7%
CN(C)C(=O)CNc1n[nH]c(=S)[nH]c1=O	36.5%	15.8µM*	-0.1	11.7%	47.4	0.9%	?	4.4%	2.8%	3.1%	7.2%
Cc1nnc(N/N=C/c2cccc(OCc3ccc(Cl)c(Cl)c3)c2)n1N	?	17.7µM*	39.0*	13.1µM*	46.9*	-10.9%	?	1.4%	?	-18.9%	?
O=c1[nH]c(=S)[nH]c2sccc12	-16.2%	7.06µM*	4.0	20.1%	-11.2	.	-5.7%[38.3 µM]	-6.2%	-11.7%	-14.8%	-9.3%
Cc1cccc(OCCSc2nc(N)cc(N)n2)c1	45.6%	15.8µM*	19.7*	78.3%	45.5*	-5.8%	17.5%	16.7%	-0.8%	-2.6%	18.8%

Assay outcomes from PubChem BioAssay.
